Measured values: PubChem BioAssay AID1159580 (chemical genetic matrix, 2015)
“And” between values parts separate entries of the source, which are not always exact repeats. Equal entries are not always repeated. About 2,000 (36%) of roughly 5,500 compounds were called active. Not shown: some 18% with an inconclusive outcome. Some of the results follow. Unmarked numbers belong to inactive results. No stated cut-off is given here; in the data, active means normalized growth mostly below about 0.91 (no sharp cut-off); inconclusive means no clear call, values can overlap the other calls; inactive means mostly above about 0.92.

Assay: chemical genetic growth profiling, strain panel (AID 1159580);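 further: tested at 20 µM; growth read once vehicle control cultures reached saturation at 30 °C; 1 = growth at the plate median or of vehicle wells; lower values mean less growth of the strain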
Settings: S. cerevisiae deletion strains, growth OD

For `C=C[C@@](C)(O)CCC1C(=C)C[C@H](O)C2C(C)(C)CCCC12C` (some centres not stated), which normalized growth (locus YAL013W, strain DEP1, hits give low values) is on record?
The normalized growth was 1.01.

What about the normalized growth (locus YAL021C, strain ccr4, hits give low values) of the same molecule?
Its normalized growth is 1.01.

What about the normalized growth (locus YAL026C, strain drs2, hits give low values) of the same molecule?
Its normalized growth is 0.972.

And the normalized growth (locus YAL030W, strain snc1, hits give low values)?
Its normalized growth is 0.996.

What about the normalized growth (locus YBL061C, strain skt5, hits give low values) of the same molecule?
Its normalized growth is 0.988.

And the normalized growth (locus YBR009C, strain hhf1, hits give low values)?
Its normalized growth is 0.986.

What about the normalized growth (locus YBR021W, strain FUR4, hits give low values) of the same molecule?
The normalized growth was 0.998.

What about the normalized growth (locus YBR023C, strain chs3, hits give low values) of the same molecule?
The normalized growth was 0.978.

And the normalized growth (locus YBR171W, strain sec66, hits give low values)?
Its normalized growth is 0.976.

And the normalized growth (locus YBR229C, strain ROT2, hits give low values)?
Its normalized growth is 1.01.

And the normalized growth (locus YBR231C, strain swc5, hits give low values)?
Its normalized growth is 1.

What about the normalized growth (locus YBR279W, strain paf1, hits give low values) of the same molecule?
Its normalized growth is 0.998.

And the normalized growth (locus YCL011C, strain gbp2, hits give low values)?
Its normalized growth is 0.991.

What about the normalized growth (locus YCL016C, strain dcc1, hits give low values) of the same molecule?
Its normalized growth is 0.971.

What about the normalized growth (locus YCL029C, strain bik1, hits give low values) of the same molecule?
Its normalized growth is 1.02.

And the normalized growth (locus YCL061C, strain MRC1, hits give low values)?
Its normalized growth is 0.98.

And the normalized growth (locus YCL069W, strain vba3, hits give low values)?
The normalized growth was 0.999.

And the normalized growth (locus YCR088W, strain abp1, hits give low values)?
The normalized growth was 0.99.

What about the normalized growth (locus YDL005C, strain med2, hits give low values) of the same molecule?
Its normalized growth is 0.976.

What about the normalized growth (locus YDL035C, strain GPR1, hits give low values) of the same molecule?
Its normalized growth is 0.991.

And the normalized growth (locus YDL040C, strain nat1, hits give low values)?
Its normalized growth is 0.997.

And the normalized growth (locus YDL074C, strain BRE1, hits give low values)?
The normalized growth was 0.974.

And the normalized growth (locus YDL101C, strain DUN1, hits give low values)?
The normalized growth was 1.01.

And the normalized growth (locus YDL134C, strain PPH21, hits give low values)?
Its normalized growth is 1.01.

And the normalized growth (locus YDL185W, strain tfp1, hits give low values)?
The normalized growth was 1.02.

And the normalized growth (locus YDL192W, strain arf1, hits give low values)?
The normalized growth was 1.02.

And the normalized growth (locus YDR001C, strain nth1, hits give low values)?
The normalized growth was 0.989.

What about the normalized growth (locus YDR069C, strain doa4, hits give low values) of the same molecule?
The normalized growth was 0.99.

And the normalized growth (locus YDR101C, strain arx1, hits give low values)?
The normalized growth was 1.

And the normalized growth (locus YDR137W, strain rgp1, hits give low values)?
Its normalized growth is 0.859.

And the normalized growth (locus YDR150W, strain NUM1, hits give low values)?
Its normalized growth is 1.01.

And the normalized growth (locus YDR159W, strain sac3, hits give low values)?
The normalized growth was 1.01.

And the normalized growth (locus YDR162C, strain NBP2, hits give low values)?
The normalized growth was 0.994.

And the normalized growth (locus YDR195W, strain ref2)?
The normalized growth was 1.05.

And the normalized growth (locus YDR297W, strain sur2, hits give low values)?
The normalized growth was 0.993.

What about the normalized growth (locus YDR318W, strain mcm21, hits give low values) of the same molecule?
The normalized growth was 1.02.

And the normalized growth (locus YDR334W, strain swr1, hits give low values)?
Its normalized growth is 0.993.

And the normalized growth (locus YDR335W, strain msn5, hits give low values)?
The normalized growth was 1.01.

What about the normalized growth (locus YDR388W, hits give low values) of the same molecule?
The normalized growth was 1.02.

And the normalized growth (locus YDR392W, strain spt3, hits give low values)?
Its normalized growth is 0.628 (active).

What about the normalized growth (locus YDR502C, strain sam2, hits give low values) of the same molecule?
Its normalized growth is 1.01.

What about the normalized growth (locus YEL003W, strain gim4, hits give low values) of the same molecule?
Its normalized growth is 1.

And the normalized growth (locus YEL037C, strain rad23, hits give low values)?
The normalized growth was 0.987.

And the normalized growth (locus YEL061C, strain CIN8 (second series), hits give low values)?
Its normalized growth is 0.992.

What about the normalized growth (locus YEL061C, strain CIN8, hits give low values) of the same molecule?
Its normalized growth is 1.01.

What about the normalized growth (locus YER015W, strain faa2, hits give low values) of the same molecule?
The normalized growth was 0.995.

What about the normalized growth (locus YER016W, strain bim1, hits give low values) of the same molecule?
Its normalized growth is 0.996.

What about the normalized growth (locus YER110C, hits give low values) of the same molecule?
Its normalized growth is 1.03.

And the normalized growth (locus YER111C, strain swi4, hits give low values)?
Its normalized growth is 0.976.

And the normalized growth (locus YER155C, strain BEM2 (second series), hits give low values)?
Its normalized growth is 1.01.

And the normalized growth (locus YER155C, strain BEM2, hits give low values)?
Its normalized growth is 1.01.

What about the normalized growth (locus YER167W, strain BCK2, hits give low values) of the same molecule?
Its normalized growth is 1.01.

And the normalized growth (locus YFR010W, strain ubp6, hits give low values)?
Its normalized growth is 1.01.

And the normalized growth (locus YGL078C, strain dbp3, hits give low values)?
The normalized growth was 1.02.

What about the normalized growth (locus YGL086W, strain mad1, hits give low values) of the same molecule?
Its normalized growth is 1.02.

What about the normalized growth (locus YGL167C, strain pmr1, hits give low values) of the same molecule?
The normalized growth was 0.97.

And the normalized growth (locus YGL173C, strain kem1, hits give low values)?
Its normalized growth is 0.974.

What about the normalized growth (locus YGL227W, strain vid30, hits give low values) of the same molecule?
The normalized growth was 0.997.

What about the normalized growth (locus YGL240W, strain doc1, hits give low values) of the same molecule?
Its normalized growth is 1.

What about the normalized growth (locus YGL248W, strain PDE1, hits give low values) of the same molecule?
Its normalized growth is 1.01.

And the normalized growth (locus YGL253W, strain hxk2, hits give low values)?
The normalized growth was 0.984.

What about the normalized growth (locus YGR078C, strain PAC10, hits give low values) of the same molecule?
The normalized growth was 1.

What about the normalized growth (locus YGR135W, strain pre9, hits give low values) of the same molecule?
The normalized growth was 1.

What about the normalized growth (locus YGR229C, strain SMI1, hits give low values) of the same molecule?
The normalized growth was 1.

What about the normalized growth (locus YGR252W, strain gcn5, hits give low values) of the same molecule?
The normalized growth was 0.995.

What about the normalized growth (locus YHR013C, strain ard1, hits give low values) of the same molecule?
Its normalized growth is 1.02.

And the normalized growth (locus YHR027C, strain rpn1, hits give low values)?
The normalized growth was 1.

And the normalized growth (locus YHR030C, strain SLT2, hits give low values)?
Its normalized growth is 1.01 and 0.934.

What about the normalized growth (locus YHR079C, strain IRE1 (second series), hits give low values) of the same molecule?
Its normalized growth is 1.02.

What about the normalized growth (locus YHR079C, strain IRE1, hits give low values) of the same molecule?
The normalized growth was 0.955.

What about the normalized growth (locus YHR094C, strain hxt1, hits give low values) of the same molecule?
Its normalized growth is 1.02.

And the normalized growth (locus YHR129C, strain ARP1, hits give low values)?
The normalized growth was 1.01.

What about the normalized growth (locus YHR142W, strain chs7, hits give low values) of the same molecule?
The normalized growth was 0.957.

What about the normalized growth (locus YHR200W, strain rpn10, hits give low values) of the same molecule?
Its normalized growth is 1.04.

And the normalized growth (locus YIL066C, strain RNR3, hits give low values)?
The normalized growth was 1.02.

What about the normalized growth (locus YIL073C, strain SPO22, hits give low values) of the same molecule?
Its normalized growth is 1.06.

What about the normalized growth (locus YIL125W, strain kgd1, hits give low values) of the same molecule?
Its normalized growth is 1.02.

What about the normalized growth (locus YIR030C, strain dcg1, hits give low values) of the same molecule?
Its normalized growth is 1.02.

What about the normalized growth (locus YJL092W, strain hpr5, hits give low values) of the same molecule?
The normalized growth was 0.993.

What about the normalized growth (locus YJL095W, strain BCK1 (second series), hits give low values) of the same molecule?
Its normalized growth is 0.992.

And the normalized growth (locus YJL095W, strain BCK1, hits give low values)?
The normalized growth was 0.999 and 0.952.

And the normalized growth (locus YJL115W, strain asf1, hits give low values)?
The normalized growth was 0.99.

What about the normalized growth (locus YJL129C, strain trk1, hits give low values) of the same molecule?
The normalized growth was 0.966.

What about the normalized growth (locus YJL134W, strain LCB3, hits give low values) of the same molecule?
Its normalized growth is 1.01.

What about the normalized growth (locus YJL154C, strain vps35, hits give low values) of the same molecule?
Its normalized growth is 0.997.

And the normalized growth (locus YJL164C, strain tpk1, hits give low values)?
The normalized growth was 0.982.

And the normalized growth (locus YJL166W, strain qcr8, hits give low values)?
Its normalized growth is 0.981.

And the normalized growth (locus YJL168C, strain set2, hits give low values)?
Its normalized growth is 1.03.

And the normalized growth (locus YJL187C, strain SWE1 (second series), hits give low values)?
Its normalized growth is 1.

And the normalized growth (locus YJL187C, strain SWE1, hits give low values)?
The normalized growth was 0.991.

What about the normalized growth (locus YJR043C, strain POL32, hits give low values) of the same molecule?
Its normalized growth is 0.997.

And the normalized growth (locus YJR066W, strain TOR1, hits give low values)?
The normalized growth was 0.923.
